# Assay results from PubChem BioAssay (NCATS).
# Active and inactive are the calls of the source. The call rests on the fitted dose curve; in most records, active means well fitted curve in the direction sought with a large enough effect; inconclusive means small, poorly fitted or top-dose-only effect, or another doubt; inactive means no such curve, though single readings can be large or run the other way.
# Biological target: Hexokinase-4 (Homo sapiens) + Glucokinase regulatory protein (Homo sapiens) (UniProt P35557+Q14397)
# Sequence (P35557 whole entry, looked up): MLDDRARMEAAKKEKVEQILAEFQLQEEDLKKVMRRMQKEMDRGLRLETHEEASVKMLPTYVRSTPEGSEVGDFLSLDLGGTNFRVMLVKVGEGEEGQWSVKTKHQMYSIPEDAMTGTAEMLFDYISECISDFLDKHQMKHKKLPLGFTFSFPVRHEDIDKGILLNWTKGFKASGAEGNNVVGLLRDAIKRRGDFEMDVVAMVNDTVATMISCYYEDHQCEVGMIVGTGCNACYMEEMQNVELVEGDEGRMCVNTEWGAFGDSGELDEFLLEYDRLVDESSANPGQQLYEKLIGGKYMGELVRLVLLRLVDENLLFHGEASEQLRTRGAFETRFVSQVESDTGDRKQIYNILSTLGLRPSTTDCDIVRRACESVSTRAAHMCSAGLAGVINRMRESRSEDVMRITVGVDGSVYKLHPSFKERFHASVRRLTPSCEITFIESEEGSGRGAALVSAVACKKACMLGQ
# Sequence (Q14397 whole entry, looked up): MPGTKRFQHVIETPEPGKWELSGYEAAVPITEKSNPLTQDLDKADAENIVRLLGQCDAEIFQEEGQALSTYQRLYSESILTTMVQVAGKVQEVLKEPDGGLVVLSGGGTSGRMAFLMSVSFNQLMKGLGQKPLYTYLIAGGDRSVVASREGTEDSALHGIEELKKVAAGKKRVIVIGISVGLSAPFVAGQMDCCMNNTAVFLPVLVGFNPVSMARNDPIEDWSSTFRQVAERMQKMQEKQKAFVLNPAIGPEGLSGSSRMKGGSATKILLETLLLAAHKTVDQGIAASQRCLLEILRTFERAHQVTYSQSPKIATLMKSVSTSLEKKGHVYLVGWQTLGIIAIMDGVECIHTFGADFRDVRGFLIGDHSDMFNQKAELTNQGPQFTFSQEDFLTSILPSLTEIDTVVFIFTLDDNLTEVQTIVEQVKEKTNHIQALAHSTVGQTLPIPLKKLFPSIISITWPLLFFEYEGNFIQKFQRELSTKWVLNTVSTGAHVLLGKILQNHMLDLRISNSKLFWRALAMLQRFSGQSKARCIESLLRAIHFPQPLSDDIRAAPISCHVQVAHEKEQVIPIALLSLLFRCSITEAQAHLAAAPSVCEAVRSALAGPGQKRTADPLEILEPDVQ
# Assay: qHTS assay for inhibitors of recombinant human GCK-GKRP interaction: HTRF assay (AID 743207);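 further: 0% = DMSO with GCK present and -100% = DMSO wells lacking GCK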
# Conditions: recombinant GCK-GKRP HTRF binding, 60 min, with sorbitol-6-phosphate; series mostly up to 57.5 µM; activity change, negative = inhibition: at the top concentration
# Summary of the method: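 HTRF read-out (ex 320 nm; 615/665 nm emission) after 60 min RT equilibration of 5 nM GST-GCK, 5 nM FLAG-GKRP, 2 uM S6P, compound and anti-FLAG/anti-GST detection antibodies; signal normalized between DMSO wells with and without GCK.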
row,Compound,"activity change, negative = inhibition"
1,CCN(c1nc(N)c(C(=O)N=C(N)N)nc1Cl)C(C)C,9.66% (inactive)
2,O[Si](CCCN1CCCCC1)(c1ccc(F)cc1)C1CCCCC1 (stereo not given),1.95% (inactive)
3,NC(N)=N[C@@H](CCC(=O)O)C(=O)O,14.2% (inactive)
4,c1ccc(C2CN3CCSC3=N2)cc1 (stereo not given),-3.3% (inactive)
5,O=c1onc2cnc3ccccc3n12,-5.66% (inactive)
6,NCC(O)c1ccc(O)c(O)c1 (stereo not given),-13.9% (inactive)
7,C[C@](Cc1ccc(O)c(O)c1)(NN)C(=O)O,-8% (inactive)
8,O=C1Cc2c([nH]c3ccc(Br)cc23)-c2ccccc2N1,-4.02% (inactive)
9,OC1(c2ccc(Cl)cc2)CCN(Cc2c[nH]c3ccccc23)CC1,5.11% (inactive)
10,COc1cc(CNC(=O)CCCCCCC(C)C)ccc1O,-7.01% (inactive)
11,CC(=O)/C(C)=N/O,-2.47% (inactive)
12,COCc1nc2c([nH]1)c(=O)n(C)c(=O)n2CC(C)C,-0.439% (inactive)
13,C=C1C(=O)O[C@@H]2[C@H]3O[C@]3(C)CCC=C(C)CC[C@@H]12,14.2% (inactive)
14,N#Cc1cc([N+](=O)[O-])c2sc(C(N)=O)[n+]([O-])c2c1,-3.94% (inactive)
15,C=CCn1c(=O)c2c(nc(-c3ccc(S(=O)(=O)O)cc3)n2C)n(C)c1=O,-5.21% (inactive)
16,NC[C@@H]1O[C@H](c2ccccc2)Cc2c1ccc(O)c2O,4.99% (inactive)
17,CCCCCCN(CCCCCC)C(=O)Cc1c(-c2ccc(F)cc2)[nH]c2ccccc12,3.32% (inactive)
18,OC[C@H]1O[C@H](n2cnc3c(N[C@H]4CCC[C@@H]4O)ncnc32)[C@H](O)[C@@H]1O,-11.6% (inactive)
19,Cn1c(=O)c2[nH]c(C3CCCC3)nc2n(C)c1=O,-0.317% (inactive)
20,N[C@H](C(=O)O)[C@H](Cc1ccccc1)C(=O)O,-3.78% (inactive)
